Source: PubChem BioAssay (Broad Institute)
Only a selection was taken, and hits are over-represented in it overall.
IDE exosite FP = insulin-degrading enzyme (human) exo-site inhibition; P14735; purified IDE, FL-6b probe fluorescence polarization; stronger effect = lower value; z-score at 20 µM; 6.3% of 17,000 active; AID 1259349;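 active = z-score of -3 or lower, meaning strong loss of probe binding signal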;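 note: His-tagged human IDE residues 42-1019 made in E. coli with 30 nM FL-6b probe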
Target sequence (P14735 42-1019 limits assumed): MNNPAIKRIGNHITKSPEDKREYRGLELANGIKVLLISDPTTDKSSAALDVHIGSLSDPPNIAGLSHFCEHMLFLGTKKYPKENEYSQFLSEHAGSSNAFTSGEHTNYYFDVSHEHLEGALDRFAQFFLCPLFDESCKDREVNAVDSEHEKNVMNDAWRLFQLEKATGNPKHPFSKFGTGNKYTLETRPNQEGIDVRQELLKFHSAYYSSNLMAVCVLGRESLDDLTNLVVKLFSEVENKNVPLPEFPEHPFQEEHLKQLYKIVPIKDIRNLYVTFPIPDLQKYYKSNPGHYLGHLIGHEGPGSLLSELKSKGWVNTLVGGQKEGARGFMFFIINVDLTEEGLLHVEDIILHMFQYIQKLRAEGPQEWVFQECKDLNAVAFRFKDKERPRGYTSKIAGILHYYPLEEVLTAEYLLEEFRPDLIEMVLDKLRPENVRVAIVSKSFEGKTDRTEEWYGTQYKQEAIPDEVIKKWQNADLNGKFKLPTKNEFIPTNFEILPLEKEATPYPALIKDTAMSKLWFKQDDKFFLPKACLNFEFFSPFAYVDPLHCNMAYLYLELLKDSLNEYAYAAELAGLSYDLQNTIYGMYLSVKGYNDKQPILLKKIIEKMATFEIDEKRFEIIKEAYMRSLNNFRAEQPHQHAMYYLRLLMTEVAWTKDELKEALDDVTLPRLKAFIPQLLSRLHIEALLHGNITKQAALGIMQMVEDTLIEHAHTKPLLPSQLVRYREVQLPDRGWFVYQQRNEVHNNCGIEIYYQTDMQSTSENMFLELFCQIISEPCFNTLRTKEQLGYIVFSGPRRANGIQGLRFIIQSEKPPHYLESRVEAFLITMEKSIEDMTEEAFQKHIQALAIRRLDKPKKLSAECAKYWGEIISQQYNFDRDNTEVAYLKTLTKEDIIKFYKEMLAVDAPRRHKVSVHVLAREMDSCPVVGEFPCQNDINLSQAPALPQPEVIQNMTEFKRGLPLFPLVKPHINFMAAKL
* hit, by the source's call.

SMILES | IDE exosite FP
Cc1ccc(-c2ccc([C@H]3[C@@H](CO)N4C(=O)CN(C(=O)c5ccncc5)C[C@H]34)cc2)cc1 | -0.89
CC(C)NC(=O)N[C@@H]1CC[C@@H](CC(=O)NCCCN(C)C)O[C@H]1CO | 0.036
Cc1ccc(-c2ccc([C@@H]3[C@@H](CO)N4C(=O)CN(C(=O)c5ccncc5)C[C@H]34)cc2)cc1 | -0.28
Cc1ccccc1-c1ccc(C2[C@@H]3CN(C(=O)Nc4cccc(F)c4)C[C@H]2N3)cc1 (stereo not given in full) | -6.4*
CC(=O)NC[C@@H]1[C@@H](c2ccc(C3=CCCC3)cc2)[C@@H](CO)N1C(=O)C1CCC1 | 1.1
COc1cccc(C#Cc2ccc([C@@H]3[C@H]4CN(C(=O)C5CC5)CC(=O)N4[C@H]3CO)cc2)c1 | -0.064
O=C(Nc1ccccc1)N1CCCCN2[C@H](CO)[C@H](c3ccc(C#Cc4ccccn4)cc3)[C@H]2C1 | -2.4
O=C1CN(S(=O)(=O)Cc2ccccc2)C[C@H]2[C@@H](c3ccc(C#Cc4cccnc4)cc3)[C@H](CO)N12 | 0.3
O=C(C[C@@H]1CC[C@@H]2NC[C@H](O)COC[C@H]2O1)Nc1ccc(-c2ccccc2)cc1 | -2.2
CCCC#Cc1ccc([C@@H]2[C@H](CO)N3CCCCN(CC4CCOCC4)C[C@@H]23)cc1 | 3.2
CN(C)CC#Cc1ccc([C@H]2[C@H]3CN(C(=O)C4CCC4)CCCCN3[C@H]2CO)cc1 | 2.3
O=C(c1ccccc1F)N1CC(=O)N2[C@H](CO)[C@H](c3ccc(C#Cc4ccccc4)cc3)[C@@H]2C1 | -1.8
CO[C@H]1CN(C)C(=O)c2cc(NC(C)=O)ccc2OC[C@H](C)N(Cc2ccncc2)C[C@H]1C | 0.082
O=S(=O)(c1cccc(F)c1)N1[C@@H]2CNC[C@H]1C2c1ccc(-c2ccccc2F)cc1 (stereo not given in full) | -1.1
O=C(C1CCOCC1)N1CC(=O)N2[C@H](CO)[C@@H](c3ccc(-c4ccccc4F)cc3)[C@@H]2C1 | -4.8*
CN1C(=O)c2cc(NC(=O)Nc3ccccc3Cl)ccc2OC[C@H]2O[C@H](CC(=O)O)CC[C@@H]21 | -6.2*
CC(C)c1cccc(NC(=O)C[C@H]2CC[C@H]3[C@@H](COc4ccc(NC(=O)c5cnccn5)cc4C(=O)N3C)O2)c1 | -0.24
N#C[C@@H]1[C@H](c2ccc(C#CC3CCCC3)cc2)[C@H](CO)N1S(=O)(=O)c1ccccc1 | 1.6
CN(C)CC#Cc1ccc([C@@H]2[C@H](CO)N3CCCCN(S(=O)(=O)c4ccccc4F)C[C@@H]23)cc1 | -1
O=C(c1ccc(F)cc1)N1CCCCN2[C@H](CO)[C@@H](c3ccc(/C=C/c4ccccc4)cc3)[C@@H]2C1 | 0.98
CCC(=O)N1[C@H](CO)[C@H](c2ccccc2)C12CN(C(=O)CN1CCOCC1)C2 | -0.5
CC(=O)N1CCCCN2[C@@H](CO)[C@H](c3ccc(-c4ccc(C)cc4)cc3)[C@@H]2C1 | -0.57
CC(=O)N1CC(=O)N2[C@H](CO)[C@@H](c3ccc(C#CC(C)C)cc3)[C@H]2C1 | -0.46
C[C@H]1CC=CC[C@H](c2cccc(Cl)c2)NC(=O)[C@H](Cc2ccccc2)N(C)C(=O)c2ccccc2O1 (mixture of isomers) | -0.43
CCCC#Cc1ccc([C@@H]2[C@@H](CO)N3CCCCN(CC4CCOCC4)C[C@H]23)cc1 | 0.69
SMILES | IDE exosite FP
O=C(Cc1ccccc1)N1CC(=O)N2[C@H](C1)[C@H](c1ccc(C3=CCCC3)cc1)[C@@H]2CO | 0.16
OC[C@@H]1[C@@H](c2ccc(/C=C/c3ccccc3)cc2)[C@@H]2CN(Cc3cncnc3)CCCCN12 | -7.9*
OC[C@@H]1[C@H](c2ccc(C#Cc3ccccc3F)cc2)[C@H]2CN(CC3CCOCC3)CCCCN12 | -2.3
C[C@@H]1CCn2cc(nn2)COC[C@@H](c2ccccc2)NC1=O | 0.6
Cc1cccc(-c2ccc([C@H]3[C@H](CO)N4C(=O)CN(C(=O)CN5CCOCC5)C[C@@H]34)cc2)c1 | -6.3*
COCC(=O)N1CC(=O)N2[C@H](CO)[C@@H](c3ccc(-c4ccccc4C)cc3)[C@H]2C1 | -0.94
COCC#Cc1ccc([C@H]2[C@@H](CO)N3CCCCN(S(=O)(=O)c4ccccc4F)C[C@H]23)cc1 | 0.25
CCCC#Cc1ccc([C@@H]2[C@H](CO)N3CCCCN(Cc4cncnc4)C[C@@H]23)cc1 | 0.051
O=C(C1CC1)N1CC(=O)N2[C@@H](CO)[C@@H](c3ccc(C#Cc4cccc(F)c4)cc3)[C@@H]2C1 | -4.7*
O=S(=O)(c1ccccc1F)N1CCCCN2[C@H](C1)[C@H](c1ccc(-c3ccccc3)cc1)[C@@H]2CO | 0.64
CC(=O)N1CCCCN2[C@H](CO)[C@H](c3ccc(-c4ccccc4)cc3)[C@H]2C1 | -1.5
CC(C)[C@H]1C(=O)N[C@H](c2cccc(Cl)c2)CC=CC[C@@H](C)Oc2ccccc2C(=O)N1C (mixture of isomers) | 1.3
Cc1cccc(-c2ccc([C@H]3[C@H]4CN(Cc5cncnc5)CCCCN4[C@H]3CO)cc2)c1 | -6*
CCCC#Cc1ccc([C@H]2[C@H]3CN(Cc4cccnc4)CCCCN3[C@H]2CO)cc1 | 1.2
O=C(c1ccncc1)N1CC(=O)N2[C@H](CO)[C@H](c3ccc(/C=C/c4ccccc4)cc3)[C@@H]2C1 | -9.5*
COc1ccc(C#Cc2ccc([C@@H]3[C@@H](CO)N4C(=O)CN(C(=O)c5ccccc5)C[C@H]34)cc2)cc1 | -0.18
Cc1ccc(-c2ccc([C@@H]3[C@@H](CO)N4C(=O)CN(C(=O)Nc5cccc(F)c5)C[C@@H]34)cc2)cc1 | 2.8
COc1ccc2c3c(n(C)c2c1)[C@H](CO)N(C(C)=O)CC31CN(S(=O)(=O)c2ccccc2)C1 | 0.21
COc1ccc(C#Cc2ccc([C@@H]3[C@@H](CO)N4C(=O)CN(C(=O)c5ccncc5)C[C@@H]34)cc2)cc1 | 0.51
O=C(c1ccncc1)N1CC(=O)N2[C@H](CO)[C@H](c3ccc(C#CCC4CCCC4)cc3)[C@@H]2C1 | 1
Cc1cccc(-c2ccc([C@@H]3[C@@H](CO)N4CCCCN(Cc5ccncc5)C[C@@H]34)cc2)c1 | -4.9*
C/C=C/c1ccc([C@@H]2[C@H](CN(C)S(C)(=O)=O)N[C@@H]2CO)cc1 | 3.8
O=C(c1cccnc1)N1CCCCN2[C@H](CO)[C@H](c3ccc(C#Cc4cccnc4)cc3)[C@@H]2C1 | -4.3*
CN(C)CC#Cc1ccc([C@@H]2[C@@H](CO)N3C(=O)CN(C(=O)c4cccc(F)c4)C[C@H]23)cc1 | 0.41
CC(C)NC(=O)N[C@H]1CC[C@@H](CC(=O)NCCCN(C)C)O[C@H]1CO | -0.15
C/C=C/c1ccc([C@@H]2[C@H]3CN(C(=O)Nc4ccccc4F)CC(=O)N3[C@H]2CO)cc1 | -2.3
O=C(Nc1ccccc1)N1CCCCN2[C@@H](CO)[C@@H](c3ccc(Br)cc3)[C@@H]2C1 | 4.9
O=C(C1CCC1)N1CC(=O)N2[C@H](C1)[C@@H](c1ccc(C#CCc3ccccc3)cc1)[C@@H]2CO | -0.42
O=C(NC[C@@H]1[C@@H](c2ccccc2)[C@H](CO)N1Cc1ccccn1)C1CC1 | 1.9
CCc1cnc(N2[C@H](C#N)[C@@H](c3ccc(C#CCC4CCCC4)cc3)[C@@H]2CO)s1 | 3.4
